Experimental data published in PubChem BioAssay.
Calls of active or inactive are those of the source.

Tests used:
[1] = small molecules captured by biotinylated probe aFSTL3 – biochemical, small-molecule microarray, fluorescence 635/667, stem cell growth factor project, primary screen (AID 1064); settings: higher = more signal;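 further: measures binding of the biotinylated anti-FSTL3 antibody to printed compounds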
[2] = binders from COS7 lysate, DM2A8 probe, primary screen, torsin A project, cell lysate, small-molecule microarray, fluorescence 635/667 (AID 1065); settings: higher = more signal, COS7 lysate expressing mutant human TOR1A
[3] = small molecules captured by biotinylated probe aFGF2 – biochemical, small-molecule microarray, fluorescence 635/667, stem cell growth factor project, primary screen (AID 1067); settings: higher = more signal;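 further: measures binding of biotinylated aFGF2 protein to printed compounds on slides; z-score merges feature fluorescence and signal-to-noise across triplicate slides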
[4] = small molecules captured by biotinylated probe aFGF10 – biochemical, small-molecule microarray, fluorescence 635/667, stem cell growth factor project, primary screen (AID 1071); settings: higher = more signal;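 further: score merges 667 nm spot intensity and signal to noise from triplicate slides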
[5] = target: Neurogenic locus notch homolog protein 2 (Homo sapiens) (UniProt Q04721); assay: small molecules binding Notch2 protein – biochemical, small-molecule microarray, 635 nm fluorescence, stem cell growth factors, primary screen (AID 1073); settings: higher = more signal
[6] = target: Pro-neuregulin-1, membrane-bound isoform (Homo sapiens) (UniProt Q02297); assay: small molecules binding neuregulin-1 protein – biochemical, small-molecule microarray, fluorescence 635/667, psychiatric disease protein project, primary screen (AID 1075); settings: NRG1 binding, 635 nm fluorescence, higher = more signal;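 further: score combines 667 nm spot fluorescence with signal to noise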
[7] = system: Neuregulin-1 EGF-like domain; assay: small molecules binding NRG1 EGF domain – biochemical, small-molecule microarray, 635 nm fluorescence, primary screen (AID 1081); settings: higher = more signal;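 further: binding of the protein to compounds printed on small-molecule microarray slides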
[8] = FRG1 expression reporter modulators in myotubes – cell-based, C2C12 myotubes, firefly/Renilla luciferase, luminescence, FRG1 inhibition for FSHD, primary screen (AID 1084); settings: FRG1 promoter luciferase, higher = more signal, called active from +8 up or from −8 down
[9] = small molecules captured by biotinylated probe aFST – biochemical, small-molecule microarray, fluorescence 635/667, stem cell growth factor project, primary screen (AID 1086); settings: higher = more signal;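 further: score merges 667 nm fluorescence with signal-to-noise of each printed compound spot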
[10] = binders of probe aHhip on microarray, primary screen, stem cell growth factor project, biochemical, small-molecule microarray, fluorescence 635/667 (AID 1087); settings: higher = more signal;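 further: score merges spot fluorescence at 667nm with spot signal to noise ratio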
[11] = system: PRMT1 (protein arginine N-methyltransferase 1); assay: small molecules binding arginine methyltransferase PRMT1 – biochemical, small-molecule microarray, 635 nm fluorescence, primary screen (AID 1088); settings: higher = more signal;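 further: binding of Prmt1 protein to compounds spotted on small-molecule microarray slides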
[12] = growth effects on S. cerevisiae YJM789 – YJM789 clinical isolate, OD600, 24 h, basal, primary screen (AID 1089); settings: higher = more signal, called active from +8 up or from −8 down;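 further: growth of clinical yeast isolate S. cerevisiae YJM 789 seeded 1000 cells per well; test concentration not given here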
[13] = S. pombe growth modifiers, basal conditions – strain 972, OD600, 24 h, no modulator, primary screen (AID 1090);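 further: basal condition with compound alone and no growth modifier present; test concentration not given here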; settings: S. pombe 972 growth, higher = more signal, called active from +8 up or from −8 down
[14] = budding yeast growth modifiers under rapamycin – strain BY4716, OD600, 96 h, primary screen (AID 1091); further: test concentration not given here; settings: S. cerevisiae BY4716 + rapamycin, higher = more signal, called active from +8 up or from −8 down
[15] = target: Torsin-1A-interacting protein 2 (Homo sapiens) (UniProt Q8NFQ8); assay: small molecules binding lysate-expressed LULL1 – cell lysate, human LULL1 lysate, 635/667 nm fluorescence, primary screen (AID 1092); settings: small-molecule microarray, hLULL1 lysate binding, 635 nm fluorescence; higher = more signal;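 further: probe is lysate of COS7 cells overexpressing human LULL1; score merges per-feature 667 nm fluorescence with signal-to-noise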
[16] = optical density change of DRC41 E. coli – strain DRC41, OD650, 24 h, E. coli filamentation project, primary screen (AID 1093);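 further: MC1000 strain lacking acrAB efflux and sulA so SOS filamentation is blocked; test concentration not given here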; settings: E. coli DRC41 growth, higher = more signal, called active from +8 up or from −8 down
[17] = probe aLefty2 binding to arrayed compounds – biochemical, biotinylated probe, 635/667 nm fluorescence, primary screen (AID 1094); settings: small-molecule microarray, higher = more signal;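 further: score merges spot fluorescence near 667 nm with spot signal-to-noise ratio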
[18] = system: Noggin (protein binding on small-molecule microarray); assay: small molecules binding Noggin protein – biochemical, 635/667 nm fluorescence, primary screen (AID 1095); settings: 635 nm fluorescence, higher = more signal;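 further: score merges 667 nm feature fluorescence with signal to noise over triplicate slides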
[19] = target: Neurogenic locus notch homolog protein 3 (Homo sapiens) (UniProt Q9UM47); assay: small molecules binding NOTCH3 protein – biochemical, 635/667 nm fluorescence, primary screen (AID 1096); settings: small-molecule microarray, 635 nm fluorescence, higher = more signal
[20] = probe aEGFR binding to arrayed compounds – biochemical, biotinylated probe, 635/667 nm fluorescence, primary screen (AID 1097); settings: small-molecule microarray, higher = more signal;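 further: probe is a biotinylated anti-EGFR antibody binding compounds printed on slides; score combines fluorescence near 667 nm and signal to noise of each spot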

Sequence of Neurogenic locus notch homolog protein 3 (Homo sapiens) (Q9UM47 whole entry, looked up): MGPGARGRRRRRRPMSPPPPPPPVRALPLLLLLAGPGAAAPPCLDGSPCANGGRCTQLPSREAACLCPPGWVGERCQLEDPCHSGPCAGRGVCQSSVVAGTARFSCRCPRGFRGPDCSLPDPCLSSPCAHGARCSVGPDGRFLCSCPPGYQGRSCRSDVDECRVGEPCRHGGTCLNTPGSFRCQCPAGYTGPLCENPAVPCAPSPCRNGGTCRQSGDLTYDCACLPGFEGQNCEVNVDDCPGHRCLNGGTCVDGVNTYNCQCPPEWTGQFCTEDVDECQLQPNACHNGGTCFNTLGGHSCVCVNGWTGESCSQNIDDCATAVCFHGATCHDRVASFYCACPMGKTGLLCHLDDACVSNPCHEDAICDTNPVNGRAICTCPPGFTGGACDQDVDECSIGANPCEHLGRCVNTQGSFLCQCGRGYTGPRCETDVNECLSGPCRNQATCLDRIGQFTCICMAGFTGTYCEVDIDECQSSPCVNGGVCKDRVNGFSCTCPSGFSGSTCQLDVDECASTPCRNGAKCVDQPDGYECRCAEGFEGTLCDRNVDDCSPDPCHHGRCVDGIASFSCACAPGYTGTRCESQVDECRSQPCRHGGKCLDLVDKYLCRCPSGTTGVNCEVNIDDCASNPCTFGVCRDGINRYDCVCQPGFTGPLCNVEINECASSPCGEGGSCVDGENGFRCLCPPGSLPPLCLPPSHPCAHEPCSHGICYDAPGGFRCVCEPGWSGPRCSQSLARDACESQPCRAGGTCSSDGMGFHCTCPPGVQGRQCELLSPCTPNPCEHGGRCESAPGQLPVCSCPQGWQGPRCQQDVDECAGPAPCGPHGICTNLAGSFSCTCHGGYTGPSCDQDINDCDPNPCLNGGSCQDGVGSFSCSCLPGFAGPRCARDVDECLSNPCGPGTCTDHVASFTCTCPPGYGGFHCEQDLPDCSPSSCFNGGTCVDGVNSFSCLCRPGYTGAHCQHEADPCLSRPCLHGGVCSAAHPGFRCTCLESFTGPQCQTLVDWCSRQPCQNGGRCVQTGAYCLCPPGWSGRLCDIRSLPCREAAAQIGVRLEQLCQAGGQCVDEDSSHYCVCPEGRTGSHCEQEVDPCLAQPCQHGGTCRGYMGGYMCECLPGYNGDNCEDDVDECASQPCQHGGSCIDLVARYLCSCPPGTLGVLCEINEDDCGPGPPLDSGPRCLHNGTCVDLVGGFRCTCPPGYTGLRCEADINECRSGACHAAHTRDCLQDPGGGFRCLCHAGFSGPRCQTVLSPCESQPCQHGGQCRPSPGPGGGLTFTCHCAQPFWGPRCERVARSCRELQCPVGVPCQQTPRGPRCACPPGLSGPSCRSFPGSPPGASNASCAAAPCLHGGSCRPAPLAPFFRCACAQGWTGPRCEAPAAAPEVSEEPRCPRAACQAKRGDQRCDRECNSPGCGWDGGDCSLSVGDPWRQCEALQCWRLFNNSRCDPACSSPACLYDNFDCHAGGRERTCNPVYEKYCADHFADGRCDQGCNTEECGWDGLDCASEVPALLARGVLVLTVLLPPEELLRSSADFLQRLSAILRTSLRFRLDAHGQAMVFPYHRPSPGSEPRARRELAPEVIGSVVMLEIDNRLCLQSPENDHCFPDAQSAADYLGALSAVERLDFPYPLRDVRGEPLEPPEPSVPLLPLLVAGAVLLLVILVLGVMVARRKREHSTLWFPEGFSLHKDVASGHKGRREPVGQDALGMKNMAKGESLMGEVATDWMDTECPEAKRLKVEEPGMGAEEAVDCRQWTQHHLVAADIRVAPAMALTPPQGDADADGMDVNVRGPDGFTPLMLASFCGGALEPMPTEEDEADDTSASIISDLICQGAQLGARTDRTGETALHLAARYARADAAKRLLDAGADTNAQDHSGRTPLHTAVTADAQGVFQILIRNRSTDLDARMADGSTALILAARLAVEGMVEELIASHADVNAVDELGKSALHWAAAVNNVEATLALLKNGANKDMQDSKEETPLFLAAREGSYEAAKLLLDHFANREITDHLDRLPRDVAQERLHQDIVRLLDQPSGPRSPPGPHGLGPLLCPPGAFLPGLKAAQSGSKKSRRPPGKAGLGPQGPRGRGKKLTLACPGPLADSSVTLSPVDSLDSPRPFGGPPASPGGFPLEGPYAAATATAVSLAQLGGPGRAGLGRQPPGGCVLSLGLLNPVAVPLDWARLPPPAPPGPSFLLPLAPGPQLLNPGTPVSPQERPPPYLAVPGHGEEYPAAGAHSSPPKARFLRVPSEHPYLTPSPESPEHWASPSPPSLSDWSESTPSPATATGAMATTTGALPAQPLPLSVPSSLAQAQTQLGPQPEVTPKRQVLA
Sequence of Pro-neuregulin-1, membrane-bound isoform (Homo sapiens) (Q02297 whole entry, looked up, the tested form may be a part, canonical isoform): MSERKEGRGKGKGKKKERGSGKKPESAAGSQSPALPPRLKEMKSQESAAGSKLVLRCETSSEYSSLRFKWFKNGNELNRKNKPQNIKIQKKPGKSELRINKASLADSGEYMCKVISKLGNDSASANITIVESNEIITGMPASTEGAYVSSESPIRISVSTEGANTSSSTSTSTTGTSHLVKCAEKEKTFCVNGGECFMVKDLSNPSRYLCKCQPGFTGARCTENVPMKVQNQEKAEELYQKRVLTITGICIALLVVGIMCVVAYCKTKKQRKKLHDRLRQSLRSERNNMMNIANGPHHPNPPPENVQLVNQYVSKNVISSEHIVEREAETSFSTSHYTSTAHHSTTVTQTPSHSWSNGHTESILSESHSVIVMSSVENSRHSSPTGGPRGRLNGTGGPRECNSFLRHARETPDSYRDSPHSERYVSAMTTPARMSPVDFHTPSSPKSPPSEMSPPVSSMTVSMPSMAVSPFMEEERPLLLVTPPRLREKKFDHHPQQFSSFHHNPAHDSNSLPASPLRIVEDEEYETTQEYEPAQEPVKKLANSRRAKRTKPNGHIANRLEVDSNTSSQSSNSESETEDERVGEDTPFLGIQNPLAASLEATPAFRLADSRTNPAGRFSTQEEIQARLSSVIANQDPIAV
Sequence of Torsin-1A-interacting protein 2 (Homo sapiens) (Q8NFQ8 whole entry, looked up): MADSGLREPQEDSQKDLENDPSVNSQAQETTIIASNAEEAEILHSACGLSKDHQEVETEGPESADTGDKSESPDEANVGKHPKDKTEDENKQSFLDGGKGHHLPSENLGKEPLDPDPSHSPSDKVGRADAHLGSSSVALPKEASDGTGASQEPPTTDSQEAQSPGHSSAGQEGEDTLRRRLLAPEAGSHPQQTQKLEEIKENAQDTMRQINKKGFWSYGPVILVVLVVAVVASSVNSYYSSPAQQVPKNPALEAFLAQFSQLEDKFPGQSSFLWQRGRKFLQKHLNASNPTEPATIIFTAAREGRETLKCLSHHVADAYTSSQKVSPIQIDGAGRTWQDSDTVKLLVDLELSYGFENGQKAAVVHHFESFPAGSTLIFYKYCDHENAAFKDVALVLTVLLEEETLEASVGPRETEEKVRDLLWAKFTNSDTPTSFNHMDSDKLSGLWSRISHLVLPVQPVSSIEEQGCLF

| Compound | composite z-score [1] | composite z-score [2] | composite z-score [3] | composite z-score [4] | composite z-score [5] | composite z-score [6] | composite z-score [7] | z-score [8] | composite z-score [9] | composite z-score [10] | composite z-score [11] | z-score [12] | z-score [13] | z-score [14] | composite z-score [15] | z-score [16] | composite z-score [17] | composite z-score [18] | composite z-score [19] | composite z-score [20] |
| --- | --- | --- | --- | --- | --- | --- | --- | --- | --- | --- | --- | --- | --- | --- | --- | --- | --- | --- | --- | --- |
| COCCOC(=O)N1C(=O)[C@@]2(c3cc(C#CC4=CCCCC4)ccc31)[C@H](C(=O)N1CCN(c3ncccn3)CC1)[C@H]1C(=O)O[C@H](c3ccccc3)[C@H](c3ccccc3)N1[C@@H]2c1ccc(OCCO)cc1 | 0.121 | 0.181 | 0.0533 | 0.723 | 1.42 | -0.289 | 1.17 | 0.384 (inactive) | 0.824 | 0.109 | 1.55 | 1.48 (inactive) | 0.442 (inactive) | 3.23 (inactive) | 2.02 | 0.0301 (inactive) | 0.415 | 0.554 | 1.14 | 0.145 |
| CN(C)CCCCCCNC(=O)[C@@H]1C[C@@H]2C(=O)N[C@@H](Cc3ccccc3)C(=O)N2[C@@H]1c1cccc(OCCO)c1 | 0.0797 | 1.42 | -0.0605 | 0.215 | 0.0438 | 1.42 | 1.33 | 3.59 (inactive) | 0.258 | 0.241 | 1.55 | -1.49 (inactive) | -1.07 (inactive) | -0.567 (inactive) | 2.67 | 0.698 (inactive) | 0.0498 | 1.05 | 1.13 | -0.0492 |
| [N-]=[N+]=NCc1ccccc1[C@H]1OC(c2ccc(OCCCO)cc2)=N[C@@]1(Cc1ccccc1)C(=O)O | 0.227 | 0.325 | -0.0586 | 0.345 | 0.653 | 1.1 | 0.97 | 1.82 (inactive) | 0.554 | -0.0994 | 1.55 | -0.36 (inactive) | -2.06 (inactive) | -0.759 (inactive) | 2.81 | -0.395 (inactive) | 0.0869 | 0.462 | 0.502 | 0.346 |
| COc1cc(NN2C(C(O)c3ccccc3)C=CC3C(=O)N(c4ccccc4)C(=O)C32)cc(OC)c1OC (stereo not given) | -0.0824 | 0.215 | 0.135 | 1.13 | 1.56 | 1.87 | 1.38 | 0.556 (inactive) | 1.08 | -0.194 | 1.34 | 0.694 (inactive) | -0.933 (inactive) | 0.126 (inactive) | 3.5 | -0.288 (inactive) | 0.17 | 0.833 | 1.03 | 0.016 |
| COC(=O)[C@@]1(Cc2ccc(OC)cc2)[C@H]2c3cc(C(=O)N4CCCC4)n(CCc4ccccn4)c3C[C@H]2CN1C(=O)c1ccccc1 | 0.587 | -0.0862 | 0.233 | 0.291 | 1.42 | 1.81 | 1.13 | 3.33 (inactive) | 0.462 | 0.251 | -1.52 | 0.328 (inactive) | 0.479 (inactive) | 0.556 (inactive) | 3.62 | -1.41 (inactive) | 0.0363 | -0.857 | -0.14 | -0.0122 |
| C=C(CCCC)C(=O)CC[C@@H](OC(=O)c1ccccc1-c1ccccc1C(=O)O)c1ccc(CO)o1 | -0.241 | -0.141 | -0.0291 | 0.45 | 0.629 | 0.504 | 0.989 | -0.161 (inactive) | 0.137 | 0.192 | 1.56 | -0.516 (inactive) | -0.0561 (inactive) | -0.667 (inactive) | 0.779 | 0.122 (inactive) | 0.0202 | 1.24 | 0.534 | 0.0068 |
| COc1ccc([Si](C)(C)[C@@H]2[C@@H](CCO)O[C@]3(C(=O)N(Cc4cccc(N(C=O)c5ccccc5)c4)c4ccccc43)[C@H]2C)cc1 | 0.318 | 0.526 | -0.0784 | -0.126 | 0.199 | 0.835 | 0.787 | -0.198 (inactive) | 0.316 | 0.0524 | 1.12 | 1.35 (inactive) | 0.946 (inactive) | 9.98 (active) | 0.745 | 1.03 (inactive) | -0.0719 | 0.145 | 0.258 | -0.201 |
| C#C[C@H]1Oc2ccccc2S(=O)(=O)N2CCC[C@@H]12 | 0.246 | 0.321 | -0.116 | -0.223 | -0.564 | -0.671 | -0.344 | -0.316 (inactive) | 0.0511 | 0.0373 | -0.513 | -0.346 (inactive) | -0.133 (inactive) | -1.55 (inactive) | -0.607 | -0.738 (inactive) | -0.0804 | 0.636 | -0.226 | -0.0564 |
| CC(C)NC(=O)[C@@]1(c2ccc([N+](=O)[O-])cc2)CC(=O)N(C(C)C)[C@@H]1c1ccc(CO)cc1 | 1.12 | -0.0946 | -0.134 | -0.218 | -0.999 | -0.524 | 0.697 | -0.31 (inactive) | -1.08 | -0.256 | 0.859 | -2.06 (inactive) | -0.476 (inactive) | -0.692 (inactive) | 2.61 | 1.26 (inactive) | 0.0945 | -1.14 | -0.323 | -0.253 |
| Cc1ccc(F)cc1S(=O)(=O)N[C@@H]1CCN(Cc2ccc(C(F)(F)F)cc2)C1 | -0.234 | 0.588 | -0.198 | -1.06 | -1.26 | 0.0824 | -0.19 | -3.87 (inactive) | -0.47 | -0.283 | 1.14 | -1.27 (inactive) | -20.3 (active) | -1.1 (inactive) | 1.08 | -4.8 (inactive) | -0.227 | 0.412 | -0.145 | -0.218 |
